Source: PubChem BioAssay (Tox21)
Values joined by “and” are separate entries in the source; they are usually repeats but may differ in a detail not shown here. Equal entries are not always repeated. Records with an inconclusive call do not appear. Some structures have more than one record in an assay (separate samples or runs), and their calls can disagree. Active and inactive are the calls of the source. Unless noted, calls come from the whole dose curve; as a rule, active = well fitted curve in the direction sought with a large enough effect in the repeat runs; inconclusive = weak or mixed curves; inactive = no such curve, though single readings can be large; an effect the other way counts as inactive or inconclusive.

How the values were obtained:
[1] = qHTS assay to identify small molecule antagonists of the estrogen receptor alpha (ER-alpha) signaling pathway using the BG1 cell line in the presence of 0.1 nM 17-beta-estradiol - cell viability counter screen (AID 1259241); note: nearly all actives have a fitted effect of over 40% in size
Procedure, shortened: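 Cytotoxicity counter-screen: live-cell protease activity measured by fluorescence (30 min reagent step) in the same wells. Cells were VM7Luc4E2 with endogenous ER-alpha and ERE-driven luciferase, treated 22 hr at 37C alongside 0.1 nM 17beta-estradiol final.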

[2] = target: Estrogen receptor (Homo sapiens) (UniProt P03372); assay: qHTS assay to identify small molecule antagonists of the estrogen receptor alpha (ER-alpha) signaling pathway using the BG1 cell line in the presence of 0.1 nM 17-beta-estradiol (AID 1259244); note: nearly all actives have a fitted effect of over 50% in size
Procedure, shortened: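 Quantitative high-throughput screen in VM7Luc4E2 cells: compound plus 0.1 nM E2 (final), 22 h, 37C, 5% CO2; ONE-Glo added, 30 min room temperature, luminescence measured.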

[3] = qHTS assay to identify small molecule phospholipidosis (PLD) inducers (AID 1259344; active = well fitted curve in the direction sought with a large enough effect; an effect the other way counts as inactive or inconclusive; note: potency is the fitted concentration of half-maximal effect)
Procedure, shortened: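 HepG2 cells grown on collagen I take up LipidTOX Red while exposed to compound for 24 h; after fixation they are imaged at 20x and pit metrics are extracted.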

[4] = qHTS assay to identify small molecule HDAC inhibitors (AID 1259364); note: nearly all actives have a fitted effect of over 45% in size; note: potency is the fitted concentration of half-maximal effect
Procedure, shortened: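 Endogenous HDAC class I/II activity was measured in wild-type HCT-116 cells by HDAC-Glo luminescence after 2 h compound treatment.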

[5] = qHTS assay to identify small molecule HDAC inhibitors - cell viability counter screen (AID 1259365); note: series mostly up to about 92 µM; nearly all actives have a fitted effect of over 50% in size
Procedure, shortened: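 CellTiter-Glo luminescence (30 min, room temperature) reported viability after a 2 h compound exposure at 37 C. Cells: wild-type HCT-116, 1,500 per well, seeded the night before.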

[6] = qHTS assay to identify small molecule agonists of the sonic hedgehog signaling (Shh) pathway - cell viability counter screen (AID 1259366); note: nearly all actives have a fitted effect of over 50% in size; note: potency is the fitted concentration of half-maximal effect
Procedure, shortened: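 Cytotoxicity counter screen: CellTiter-Fluor reagent added after 23 h compound exposure, then 1 h at 37C and fluorescence read. Cells were 3T3 Gli1-Luc, seeded 2,000 per well and dosed 4 h post-plating.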

[7] = qHTS assay to identify small molecule antagonists of the sonic hedgehog signaling (Shh) pathway - cell viability counter screen (AID 1259367); note: nearly all actives have a fitted effect of over 55% in size; note: potency is the fitted concentration of half-maximal effect
Procedure, shortened: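 After a 4 hr settling period, 3T3 Gli1-Luc cells were treated with DMSO-dissolved chemicals and conditioned medium, kept 24 hr at 37C in 5% CO2, and assayed for viability by CellTiter-Fluor fluorescence following 1 hr reagent incubation.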

[8] = qHTS assay to identify small molecule agonists of the sonic hedgehog signaling (Shh) pathway (AID 1259368; calls by dose curve; note: nearly all actives have a fitted effect of over 15% in size; note: potency is the fitted concentration of half-maximal effect)
Procedure, shortened: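 Luminescent signal was taken as a measure of Gli1-controlled luciferase expression in stably transfected NIH/3T3-derived cells that had been treated for 24 hr with compounds delivered in DMSO.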

[9] = qHTS assay to identify small molecule antagonists of the sonic hedgehog signaling (Shh) pathway (AID 1259369; calls by dose curve; note: nearly all actives have a fitted effect of over 45% in size; note: potency is the fitted concentration of half-maximal effect)
Procedure, shortened: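 Screening used 3T3Gli1-Luc cells at 2,000 per well, compounds delivered in DMSO, and conditioned medium as agonist stimulus; plates incubated 24hr at 37 C and 5% CO2 before a 30min luciferase step.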

[10] = target: Estrogen receptor beta (Homo sapiens) (UniProt Q92731); assay: qHTS assay to identify small molecule agonists of the estrogen receptor beta (ER-beta) signaling pathway (AID 1259377; active = well fitted activation curve with a large enough effect in the signal ratio in the repeat runs, not every such curve was filed as active; the % refers to the signal ratio)
Procedure, shortened: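 Ratiometric beta-lactamase FRET read-out came after 2 h substrate loading at room temperature. It followed 16 h compound treatment at 37C of GripTite HEK293T cells carrying a UAS-bla reporter, plated in 2% charcoal-stripped FBS medium.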

[11] = target: Estrogen receptor beta (Homo sapiens) (UniProt Q92731); assay: qHTS assay to identify small molecule antagonists of the estrogen receptor beta (ER-beta) signaling pathway (AID 1259378; active = well fitted inhibition curve with a large enough effect in the signal ratio in the repeat runs, not every such curve was filed as active; the % refers to the signal ratio; note: potency is the fitted concentration of half-maximal effect)
Procedure, shortened: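 ER-beta-UAS-bla HEK293T (GripTite) cells in 2% charcoal-stripped FBS medium were preincubated 6 hr at 37C, dosed with compound, then stimulated with 1 nM E2 (final) for 16 hr; beta-lactamase reporter read by B/G FRET fluorescence after 2 hr substrate loading.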

[12] = qHTS assay to identify small molecule agonists of the androgen receptor (AR) signaling pathway in the presence of an antagonist - cell viability counter screen (AID 1259379); note: nearly all actives have a fitted effect of over 25% in size; note: potency is the fitted concentration of half-maximal effect
Procedure, shortened: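 In MDA-kb2 cells (human breast carcinoma, MMTV-luciferase), compounds at 15 concentrations plus 3.0uM nilutamide; 16 hr, 37C, 0% CO2; CellTiter-Fluor fluorescence read for viability.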

[13] = qHTS assay to identify small molecule agonists of the estrogen receptor beta (ER-beta) signaling pathway - cell viability counter screen (AID 1259380); note: nearly all actives have a fitted effect of over 30% in size; note: potency is the fitted concentration of half-maximal effect
Procedure, shortened: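 Viability of ER-beta-UAS-bla HEK293T cells was determined by CellTiter-Glo luminescence following 16 hr treatment with test compounds at 37C.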

[14] = qHTS assay to identify small molecule antagonists of the estrogen receptor beta (ER-beta) signaling pathway - cell viability counter screen (AID 1259382); note: nearly all actives have a fitted effect of over 55% in size; note: potency is the fitted concentration of half-maximal effect
Procedure, shortened: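 Tox21 10K library tested in qHTS format on ER-beta-bla HEK293T cells stimulated with 1nM E2; 16 hr treatment at 37C. Same-well CellTiter-Glo luminescence served as the cell viability measure.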

[15] = qHTS assay to identify small molecule agonists or antagonists of the thyroid stimulating hormone receptor (TSHR) signaling pathway - wild type cell line counter screen (AID 1259384; calls by dose curve)
Procedure, shortened: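 Wild-type HEK293 cells were plated 18 h at 37 C/5% CO2, pin-dosed with compound plus Ro20-1724 medium, held 30 min at room temperature, then given cAMP-d2 and anti-cAMP-cryptate; fluorescence was read after 1 h. Fifteen concentrations, triplicate.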

[16] = A CellTox Green Cytotoxicity Assay to monitor cytotoxicity in HepG2 cells - 8 hour (AID 1224890); note: nearly all actives have a fitted effect of over 45% in size
Procedure, shortened: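 Continuous culture of HepG2 cells with a membrane-impermeant DNA dye; rising fluorescence marks dead cells. Compound exposure lasted up to 40 h at 37 C, with reads every 8 h from 0 h.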

[17] = qHTS assay to identify small molecule antagonists of the androgen receptor (AR) signaling pathway using the MDA cell line in the presence of 0.5 nM R1881 - cell viability counter screen (AID 1259242); note: nearly all actives have a fitted effect of over 45% in size
Procedure, shortened: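 Fluorescence from CellTiter-Fluor, which reports protease activity of live cells, was read 30 min after reagent addition to MDA-kb2 cells that had been incubated 16 hr with compound and 0.5 nM R1881.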
% is set by controls: 0 for no effect and ±100 for the full control effect.

Sequence of Estrogen receptor beta (Homo sapiens) (Q92731 whole entry, looked up): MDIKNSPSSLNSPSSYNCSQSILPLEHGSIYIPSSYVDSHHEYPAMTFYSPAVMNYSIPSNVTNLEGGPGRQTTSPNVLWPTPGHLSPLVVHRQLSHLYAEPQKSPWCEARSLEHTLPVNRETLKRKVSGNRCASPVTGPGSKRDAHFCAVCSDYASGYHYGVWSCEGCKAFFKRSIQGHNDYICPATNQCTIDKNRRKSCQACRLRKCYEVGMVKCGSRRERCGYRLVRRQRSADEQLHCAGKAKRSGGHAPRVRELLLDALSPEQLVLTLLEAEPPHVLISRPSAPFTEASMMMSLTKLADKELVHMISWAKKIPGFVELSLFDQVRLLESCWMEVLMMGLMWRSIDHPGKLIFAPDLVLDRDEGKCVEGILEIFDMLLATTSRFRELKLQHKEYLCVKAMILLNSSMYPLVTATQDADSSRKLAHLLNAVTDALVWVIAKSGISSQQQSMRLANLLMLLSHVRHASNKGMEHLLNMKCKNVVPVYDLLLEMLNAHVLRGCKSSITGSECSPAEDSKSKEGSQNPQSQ
Sequence of Estrogen receptor (Homo sapiens) (P03372 whole entry, looked up): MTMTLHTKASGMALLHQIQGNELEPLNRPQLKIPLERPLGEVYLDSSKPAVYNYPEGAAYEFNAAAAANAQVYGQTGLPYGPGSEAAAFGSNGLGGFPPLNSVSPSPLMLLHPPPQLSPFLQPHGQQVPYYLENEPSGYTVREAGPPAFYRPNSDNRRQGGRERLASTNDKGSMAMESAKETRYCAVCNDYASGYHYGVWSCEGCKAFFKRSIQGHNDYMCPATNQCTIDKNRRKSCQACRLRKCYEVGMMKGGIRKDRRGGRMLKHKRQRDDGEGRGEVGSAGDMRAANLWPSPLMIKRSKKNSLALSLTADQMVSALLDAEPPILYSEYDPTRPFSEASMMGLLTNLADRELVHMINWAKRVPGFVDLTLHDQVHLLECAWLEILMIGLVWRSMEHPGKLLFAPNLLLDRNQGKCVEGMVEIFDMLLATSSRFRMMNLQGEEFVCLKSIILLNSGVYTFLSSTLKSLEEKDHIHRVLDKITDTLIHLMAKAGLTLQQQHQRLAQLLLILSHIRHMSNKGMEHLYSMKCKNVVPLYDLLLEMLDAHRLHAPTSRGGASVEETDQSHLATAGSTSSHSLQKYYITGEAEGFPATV

CCCCc1oc2ccccc2c1C(=O)c1cc(I)c(OCCN(CC)CC)c(I)c1
43.6 µM (active) and inactive: Potency [9]
inactive: Potency [1] | Potency [2] | PLD induction [3] -0.301% [at 7.66 µM] | Potency [4] | outcome [5] | Potency [7] | Potency [8] | Potency [10] | outcome [15]
active: Potency [3] 10 µM | Potency [6] 43.6 µM | Potency [11] 21.9 µM and 26.6 µM | Potency [12] 43.6 µM and 33.5 µM | Potency [13] 19.5 µM and 29.8 µM | Potency [14] 19.5 µM and 26.6 µM

C/C=C/C(=O)O
inactive: Potency [16] | Potency [1] | Potency [17] | Potency [4] | outcome [5] | Potency [6] | Potency [7] | Potency [8] | Potency [9] | Potency [10] | Potency [11] | Potency [12] | Potency [13] | Potency [14] | outcome [15]

O=P(O)(O)O
inactive: Potency [16] | Potency [1] | Potency [17] | Potency [3] | Potency [4] | outcome [5] | Potency [6] | Potency [7] | Potency [8] | Potency [9] | Potency [10] | Potency [11] | Potency [12] | Potency [13] | Potency [14] | outcome [15]

CC(=O)c1ccccn1
inactive: Potency [16] | Potency [1] | Potency [17] | Potency [4] | outcome [5] | Potency [6] | Potency [7] | Potency [8] | Potency [9] | Potency [12] | Potency [13] | Potency [14] | outcome [15]

O=CCc1ccccc1
inactive: Potency [16] | Potency [1] | Potency [17] | Potency [4] | outcome [5] | Potency [6] | Potency [7] | Potency [8] | Potency [12] | Potency [13] | Potency [14] | outcome [15]

CC(C)=CCC/C(C)=C\CO
inactive: Potency [16] | Potency [1] | Potency [17] | Potency [4] | outcome [5] | Potency [6] | Potency [7] | Potency [8] | Potency [9] | Potency [12] | Potency [13] | Potency [14] | outcome [15]

CCCCCCCCCC(=O)OC
inactive: Potency [16] | Potency [1] | Potency [17] | Potency [4] | outcome [5] | Potency [6] | Potency [7] | Potency [8] | Potency [9] | Potency [10] | Potency [11] | Potency [12] | Potency [13] | Potency [14] | outcome [15]

O=C=Nc1ccc(Cc2ccc(N=C=O)cc2)cc1
inactive: Potency [16] | Potency [1] | Potency [17] | Potency [4] | outcome [5] | Potency [6] | Potency [7] | Potency [8] | Potency [9] | Potency [10] | Potency [11] | Potency [12] | Potency [13] | Potency [14] | outcome [15]

COC(=O)c1ccccc1
inactive: Potency [16] | Potency [1] | Potency [17] | Potency [4] | outcome [5] | Potency [6] | Potency [7] | Potency [8] | Potency [9] | Potency [10] | Potency [11] | Potency [12] | Potency [13] | Potency [14] | outcome [15]

COc1c(Cl)c(Cl)c(Cl)c(Cl)c1Cl
inactive: Potency [16] | Potency [1] | Potency [17] | Potency [4] | outcome [5] | Potency [6] | Potency [7] | Potency [8] | Potency [9] | Potency [10] | Potency [11] | Potency [12] | Potency [13] | Potency [14] | outcome [15]

O=c1oc(=O)c2cc3c(=O)oc(=O)c3cc12
inactive: Potency [16] | Potency [1] | Potency [17] | Potency [4] | outcome [5] | Potency [6] | Potency [7] | Potency [8] | Potency [9] | Potency [10] | Potency [11] | Potency [12] | Potency [13] | Potency [14]

CC(C)CC(C)(O)C#CC(C)(O)CC(C)C (stereo not given)
9.49 µM (active) and inactive: Potency [9]
13.4 µM (active) and inactive: Potency [6]
inactive: Potency [16] | Potency [1] | Potency [17] | Potency [4] | outcome [5] | Potency [8] | Potency [10] | Potency [11] | Potency [12] | Potency [13] | Potency [14] | outcome [15]
30 µM (active) and inactive: Potency [7]

Cc1ncc[nH]1
inactive: Potency [16] | Potency [1] | Potency [17] | Potency [3] | Potency [4] | outcome [5] | Potency [6] | Potency [7] | Potency [8] | Potency [9] | Potency [10] | Potency [11] | Potency [12] | Potency [13] | Potency [14] | outcome [15]

NNc1ccc(C(=O)O)cc1
inactive: Potency [16] | Potency [1] | Potency [17] | outcome [5] | Potency [6] | Potency [7] | Potency [9] | Potency [10] | Potency [11] | Potency [12] | Potency [13] | Potency [14] | outcome [15]
active: Potency [4] 2.47 µM and 6.93 µM | Potency [8] 5.5 µM

CCCCC(CC)COP(=O)(OCC(CC)CCCC)OCC(CC)CCCC (stereo not given)
inactive: Potency [16] | Potency [1] | Potency [17] | Potency [4] | outcome [5] | Potency [6] | Potency [7] | Potency [8] | Potency [9] | Potency [10] | Potency [11] | Potency [12] | Potency [13] | Potency [14] | outcome [15]
